Experimental findings from publication PMC5700166 are described below.

Numbering of substitutions follows the chain as printed.

What all share (assay): protein-binding microarray (PBM); PBM: ~300 nM protein, 6 mM HEPES pH 7.8, 80 mM KCl, 0.5 mM EDTA, 0.5 mM EGTA, 6% glycerol, 35 ng/ul poly-dIdC, 1% milk, 1 h, room temperature; Ap Aiptasia and Nv Nematostella (sea anemones) / Co Capsaspora / Aq Amphimedon (sponge) / Dm Drosophila / Hu human; RHD is the Rel homology domain; high values mean tight binding
Conditions in all cases: dsDNA, one strand shown

One assay addresses T1, GST-Ap-NF-kB RHD (Exaiptasia pallida (Aiptasia), UniProt A0A913YAJ5 2-422).
T1 sequence: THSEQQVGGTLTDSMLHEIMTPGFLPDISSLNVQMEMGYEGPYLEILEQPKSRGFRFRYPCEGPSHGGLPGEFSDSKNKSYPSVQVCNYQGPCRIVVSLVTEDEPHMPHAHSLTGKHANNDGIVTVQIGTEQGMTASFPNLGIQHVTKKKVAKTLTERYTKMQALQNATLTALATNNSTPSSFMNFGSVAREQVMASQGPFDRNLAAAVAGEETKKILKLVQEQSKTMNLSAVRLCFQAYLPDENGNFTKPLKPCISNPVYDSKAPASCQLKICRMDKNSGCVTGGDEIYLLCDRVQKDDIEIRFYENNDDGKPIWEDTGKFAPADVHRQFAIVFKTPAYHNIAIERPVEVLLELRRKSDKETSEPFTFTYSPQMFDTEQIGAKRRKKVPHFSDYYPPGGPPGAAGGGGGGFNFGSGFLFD

For assay [1], the target named is T2, GST-Nv-NF-kB (Cys allele) (Nematostella vectensis, UniProt E5G601 2-411).
T2 sequence: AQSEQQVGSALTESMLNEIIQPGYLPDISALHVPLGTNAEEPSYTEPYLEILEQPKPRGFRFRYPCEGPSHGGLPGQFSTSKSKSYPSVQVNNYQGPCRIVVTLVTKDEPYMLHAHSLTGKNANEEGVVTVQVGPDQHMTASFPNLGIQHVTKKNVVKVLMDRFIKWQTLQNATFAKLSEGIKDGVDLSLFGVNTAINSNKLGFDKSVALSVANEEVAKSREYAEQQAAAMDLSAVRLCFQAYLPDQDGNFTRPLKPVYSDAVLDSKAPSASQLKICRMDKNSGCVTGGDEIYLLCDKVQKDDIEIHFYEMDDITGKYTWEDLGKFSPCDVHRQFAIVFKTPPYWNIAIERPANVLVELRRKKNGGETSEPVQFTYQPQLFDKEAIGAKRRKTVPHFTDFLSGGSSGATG

Assay [2] has as its target T3, GST-Nv-NF-kB (Ser allele) (Nematostella vectensis, UniProt A7UNT2 2-411).
T3 sequence: T2 sequence with Q21R, C66S, S207N, E215Q, V217A, E225K, A268E, D399E

Another assay has as its target T4, GST-Co-NF-kB (Capsaspora owczarzaki, UniProt F1ARL5 200-546).
T4 sequence: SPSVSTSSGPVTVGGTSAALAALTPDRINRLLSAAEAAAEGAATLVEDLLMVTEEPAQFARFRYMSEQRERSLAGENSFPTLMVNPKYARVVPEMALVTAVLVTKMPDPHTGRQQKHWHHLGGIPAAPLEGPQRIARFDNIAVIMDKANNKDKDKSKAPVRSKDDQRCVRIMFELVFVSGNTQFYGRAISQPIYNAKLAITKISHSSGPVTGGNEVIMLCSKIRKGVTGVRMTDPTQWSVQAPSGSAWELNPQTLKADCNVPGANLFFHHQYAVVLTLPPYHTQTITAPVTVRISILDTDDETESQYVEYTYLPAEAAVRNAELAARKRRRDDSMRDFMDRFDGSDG

The next assay concerns the target T5, GST-Dm-Relish (Drosophila melanogaster, UniProt Q94527 99-473).
T5 sequence: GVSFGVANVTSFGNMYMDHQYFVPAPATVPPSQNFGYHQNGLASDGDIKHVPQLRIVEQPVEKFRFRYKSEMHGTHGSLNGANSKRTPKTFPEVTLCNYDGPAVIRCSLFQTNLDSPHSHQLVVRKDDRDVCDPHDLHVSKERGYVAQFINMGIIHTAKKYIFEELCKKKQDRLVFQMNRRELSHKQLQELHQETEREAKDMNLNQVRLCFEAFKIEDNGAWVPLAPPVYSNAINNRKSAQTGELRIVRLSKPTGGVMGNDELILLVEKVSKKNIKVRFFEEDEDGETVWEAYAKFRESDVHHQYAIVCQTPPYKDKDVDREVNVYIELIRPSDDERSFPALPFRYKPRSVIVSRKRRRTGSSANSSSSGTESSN

Another assay has as its target T6, GST-Aq-NF-kB (Amphimedon queenslandica, UniProt A9Y5G7 2-389).
T6 sequence: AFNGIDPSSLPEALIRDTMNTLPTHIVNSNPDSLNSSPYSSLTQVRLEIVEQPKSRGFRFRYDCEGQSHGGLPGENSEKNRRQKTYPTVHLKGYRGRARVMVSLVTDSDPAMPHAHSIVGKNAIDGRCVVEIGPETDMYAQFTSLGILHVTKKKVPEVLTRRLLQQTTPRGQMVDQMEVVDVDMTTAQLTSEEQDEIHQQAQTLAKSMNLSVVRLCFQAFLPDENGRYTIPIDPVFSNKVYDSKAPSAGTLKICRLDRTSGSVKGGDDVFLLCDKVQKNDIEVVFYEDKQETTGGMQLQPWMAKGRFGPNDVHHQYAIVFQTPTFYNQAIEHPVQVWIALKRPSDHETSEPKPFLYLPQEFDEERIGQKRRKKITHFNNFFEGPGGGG

The target of another assay is GST-Hu-p50 (Homo sapiens, UniProt P19838 7-356).
Sequence of GST-Hu-p50 (P19838 7-356): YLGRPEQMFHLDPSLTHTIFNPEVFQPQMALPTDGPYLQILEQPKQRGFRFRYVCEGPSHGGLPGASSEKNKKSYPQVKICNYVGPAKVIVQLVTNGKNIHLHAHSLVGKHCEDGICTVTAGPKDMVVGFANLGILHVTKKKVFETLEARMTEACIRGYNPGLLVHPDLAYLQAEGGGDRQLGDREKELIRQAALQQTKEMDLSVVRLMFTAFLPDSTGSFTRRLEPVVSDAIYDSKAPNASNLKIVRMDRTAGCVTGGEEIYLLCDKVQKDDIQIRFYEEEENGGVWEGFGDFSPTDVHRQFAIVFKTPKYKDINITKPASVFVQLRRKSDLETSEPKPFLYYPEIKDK

As for “CCGATTAACATCAAGGGGGAATATGATGTTAATCGGGTCTTGATTCGCTTGACGCTGCTG”, the binding signal was 7.61 z-score with GST-Ap-NF-kB RHD; 8.35 z-score in assay [1]; 9.33 z-score in assay [2]; 7.86 z-score with GST-Co-NF-kB; 4.64 z-score with GST-Dm-Relish; 6.45 z-score with GST-Aq-NF-kB. This sequence also had a binding signal with GST-Hu-p50 of 6.95 z-score.

For the sequence “CCGATTAACATCAAGAATTTCCCTGATGTTAATCGGGTCTTGATTCGCTTGACGCTGCTG”, the binding signal in the assay with GST-Ap-NF-kB RHD was 5.92 z-score; in assay [1], 7.47 z-score; in assay [2] it was 7.49 z-score; with GST-Co-NF-kB, 5.07 z-score; in the assay with GST-Dm-Relish, 3.52 z-score; with GST-Aq-NF-kB, 7.53 z-score. Further, in the assay with GST-Hu-p50, the binding signal amounted to 5.23 z-score.

On to “CCGATTAACATCAAATAAACCCCTGATGTTAATCGGGTCTTGATTCGCTTGACGCTGCTG”, for which the binding signal in the assay with GST-Ap-NF-kB RHD was found to be 4.74 z-score; in assay [1], 5.11 z-score; in assay [2], 4.3 z-score; in the assay with GST-Co-NF-kB, 2.32 z-score; with GST-Dm-Relish, 6.13 z-score; with GST-Aq-NF-kB, 5.4 z-score. The sequence also registered a binding signal in the assay with GST-Hu-p50 of 4.96 z-score.

As to “CCGATTAACATCAGGGATCCCCCTGATGTTAATCGGGTCTTGATTCGCTTGACGCTGCTG”, the binding signal with GST-Ap-NF-kB RHD is 12 z-score; in assay [1], 10.2 z-score; in assay [2], 9.22 z-score; in the assay with GST-Co-NF-kB, 5.15 z-score; with GST-Dm-Relish it was 11.1 z-score; in the assay with GST-Aq-NF-kB, 10.3 z-score. The sequence also showed a binding signal with GST-Hu-p50 of 6.45 z-score.

“CCGATTAACATCACATGGGAATCTGATGTTAATCGGGTCTTGATTCGCTTGACGCTGCTG”: the binding signal came out at 1 z-score in the assay with GST-Ap-NF-kB RHD; 2.19 z-score in assay [1]; 2.46 z-score in assay [2]; 1.08 z-score with GST-Co-NF-kB; 1.82 z-score with GST-Dm-Relish; 1.14 z-score with GST-Aq-NF-kB. This sequence registered a binding signal with GST-Hu-p50 of 1.59 z-score.

On to “CCGATTAACATCAGGGGAATCTATGATGTTAATCGGGTCTTGATTCGCTTGACGCTGCTG”, for which the binding signal with GST-Ap-NF-kB RHD is 8.26 z-score; in assay [1] it was 8.91 z-score; in assay [2], 10.6 z-score; in the assay with GST-Co-NF-kB, 7.29 z-score; with GST-Dm-Relish, 5.84 z-score; with GST-Aq-NF-kB, 5.95 z-score. Also, the binding signal in the assay with GST-Hu-p50 was 6.51 z-score.

Regarding “CCGATTAACATCAGGGGGTATAATGATGTTAATCGGGTCTTGATTCGCTTGACGCTGCTG”, the binding signal in the assay with GST-Ap-NF-kB RHD is 5.4 z-score; in assay [1], 3.26 z-score; in assay [2], 4.36 z-score; with GST-Co-NF-kB it was 5.2 z-score; with GST-Dm-Relish, 3.02 z-score; with GST-Aq-NF-kB, 3.48 z-score. Moreover, in the assay with GST-Hu-p50, the binding signal was 4.16 z-score.

Take “CCGATTAACATCAGGGGGCGGGATGATGTTAATCGGGTCTTGATTCGCTTGACGCTGCTG”: the binding signal in the assay with GST-Ap-NF-kB RHD was 3.64 z-score; in assay [1], 4 z-score; in assay [2], 3.53 z-score; with GST-Co-NF-kB it was 2.28 z-score; with GST-Dm-Relish it was 3.49 z-score; in the assay with GST-Aq-NF-kB, 4.03 z-score. The same sequence displayed a binding signal in the assay with GST-Hu-p50 of 4.21 z-score.

As to “CCGATTAACATCAGAATATCCCCTGATGTTAATCGGGTCTTGATTCGCTTGACGCTGCTG”, the binding signal with GST-Ap-NF-kB RHD came out at 7.8 z-score; in assay [1], 7.86 z-score; in assay [2] it was 8.08 z-score; in the assay with GST-Co-NF-kB, 3.97 z-score; with GST-Dm-Relish, 6.49 z-score; in the assay with GST-Aq-NF-kB it was 5.85 z-score. The binding signal with GST-Hu-p50 is 5.75 z-score.

As for “CCGATTAACATCAGGGGGAAGACTGATGTTAATCGGGTCTTGATTCGCTTGACGCTGCTG”, the binding signal with GST-Ap-NF-kB RHD stood at 5.87 z-score; in assay [1] it was 6.01 z-score; in assay [2] it was 6.96 z-score; with GST-Co-NF-kB, 8.23 z-score; in the assay with GST-Dm-Relish, 4.92 z-score; in the assay with GST-Aq-NF-kB, 5.25 z-score. Also, the binding signal in the assay with GST-Hu-p50 came out at 6.29 z-score.
